Measured values: PubChem BioAssay (NCI)
Where “and” joins values, the source holds several entries; their conditions need not be identical. Equal entries are not always repeated. The panel holds about 83,000 compounds, 20% with a hit somewhere; the sample as a whole holds those more often.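 Percent growth is the endpoint: 0 to 100 indicates growth inhibition (40 means 60% inhibition), 0 means no net growth, and negative values indicate cell death.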 Calls of active or inactive are those of the source. The calls were made as follows: active = growth percent below 10; inactive = the rest.

Key:
Assay in all cases: NCI-60 one-dose screen, 48 h (100 = growth as untreated, 0 = no growth, -100 = all killed)
[1] = test system: HCT-15 colon
[2] = test system: HT29 colon
[3] = test system: SNB-75 CNS
[4] = test system: SNB-19 CNS
[5] = test system: U251 CNS
[6] = test system: PC-3 prostate
[7] = test system: SK-MEL-5 melanoma
[8] = test system: UACC-62 melanoma
[9] = test system: LOX IMVI melanoma
[10] = test system: SK-MEL-28 melanoma; conditions: 10 µM
[11] = test system: SK-MEL-2 melanoma
[12] = test system: EKVX NSCLC
[13] = test system: SN12C renal
[14] = test system: UO-31 renal
[15] = test system: TK-10 renal
[16] = test system: ACHN renal
[17] = test system: CAKI-1 renal
[18] = test system: A498 renal
[19] = test system: CCRF-CEM leukemia
[20] = test system: MOLT-4 leukemia

For `CC[C@@]1(O)C(=O)OCc2c1cc1n(c2=O)Cc2cc3c(CN(C)C)c(O)ccc3nc2-1`, the growth ([1]; 10 µM) was 21.2% (inactive) and -10.4% (active), the growth ([2]; 10 µM) was -15.4% (active) and -22.9% (active) and the growth ([3]; 10 µM) was 2.72% (active) and -62.8% (active). For the same molecule, the growth ([4]; 10 µM) was 16% (inactive) and 10.7% (inactive), the growth ([5]; 10 µM) was -23% (active) and 2.06% (active) and the growth ([6]; 10 µM) was -1.74% (active). For the same molecule, the growth ([7]; 10 µM) was -85.8% (active) and -77.4% (active), the growth ([8]; 10 µM) was -73.1% (active) and -71.5% (active) and the growth ([9]; 10 µM) was -14.1% (active) and -34.9% (active). The growth [10] was 19.5% (inactive), the growth ([11]; 10 µM) was -36.9% (active) and -18.1% (active) and the growth ([12]; 10 µM) was 9.24% (active) and 18.9% (inactive). For the same molecule, the growth ([13]; 10 µM) was 13.6% (inactive) and 14.3% (inactive), the growth ([14]; 10 µM) was -45.7% (active) and -74.6% (active) and the growth ([15]; 10 µM) was 2.54% (active) and -4.42% (active). The growth ([16]; 10 µM) was -40% (active) and -40.5% (active), the growth ([17]; 10 µM) was -35% (active) and -16.2% (active) and the growth ([18]; 10 µM) was -50.8% (active) and -69.4% (active). For the same molecule, the growth ([19]; 10 µM) was -28.7% (active) and the growth ([20]; 10 µM) was -3.69% (active) and -19.2% (active).
With `CC/C(=C(\c1ccccc1)c1ccc(OCCN(C)C)cc1)c1ccccc1` the growth ([1]; 10 µM) was 7.63% (active), the growth ([1]; 12.5 µM) was -65% (active) and the growth ([2]; 10 µM) was -11.2% (active). For the same molecule, the growth ([2]; 12.5 µM) was -66.6% (active), the growth ([3]; 10 µM) was 39.9% (inactive) and the growth ([3]; 12.5 µM) was -4.48% (active). The growth ([4]; 10 µM) was 52.6% (inactive), the growth ([4]; 12.5 µM) was 1.19% (active) and the growth ([5]; 10 µM) was 4.8% (active). The growth ([5]; 12.5 µM) was -84.3% (active), the growth ([6]; 10 µM) was 34.4% (inactive) and the growth ([6]; 12.5 µM) was -30.7% (active). For the same molecule, the growth ([7]; 10 µM) was -95.2% (active), the growth ([7]; 12.5 µM) was -94.3% (active) and the growth ([8]; 12.5 µM) was -90.5% (active). For the same molecule, the growth ([9]; 10 µM) was -43.9% (active), the growth ([9]; 12.5 µM) was -99% (active) and the growth [10] was 11.3% (inactive). The growth ([11]; 10 µM) was 68.5% (inactive), the growth ([11]; 12.5 µM) was -50% (active) and the growth ([12]; 10 µM) was 60% (inactive). For the same molecule, the growth ([12]; 12.5 µM) was 36.5% (inactive), the growth ([13]; 10 µM) was 47.7% (inactive) and the growth ([13]; 12.5 µM) was 37.1% (inactive). For the same molecule, the growth ([14]; 10 µM) was 40.3% (inactive), the growth ([14]; 12.5 µM) was -62.4% (active) and the growth ([15]; 10 µM) was 51.9% (inactive). The growth ([15]; 12.5 µM) was 56.2% (inactive), the growth ([16]; 10 µM) was 60.6% (inactive) and the growth ([16]; 12.5 µM) was 25.9% (inactive). For the same molecule, the growth ([17]; 10 µM) was 29.1% (inactive), the growth ([17]; 12.5 µM) was 9.74% (active) and the growth ([18]; 10 µM) was 64.1% (inactive). The growth ([18]; 12.5 µM) was -6.6% (active), the growth ([19]; 10 µM) was 34.6% (inactive) and the growth ([19]; 12.5 µM) was -14.1% (active). For the same molecule, the growth ([20]; 10 µM) was 33.3% (inactive) and the growth ([20]; 12.5 µM) was -10.8% (active).
With `COc1ccc2sc3cccc(NCCN(C)C)c3c(=O)c2c1` the growth ([1]; 10 µM) was 32.2% (inactive) and -29.5% (active), the growth ([2]; 10 µM) was 5.38% (active) and -36.9% (active) and the growth ([3]; 10 µM) was 51.8% (inactive) and -6.29% (active). The growth ([4]; 10 µM) was 63.9% (inactive) and 13.6% (inactive), the growth ([5]; 10 µM) was -18.1% (active) and the growth ([6]; 10 µM) was 34.2% (inactive) and 21.1% (inactive). For the same molecule, the growth ([7]; 10 µM) was 65.1% (inactive) and -98.2% (active), the growth ([8]; 10 µM) was 64.4% (inactive) and -96.3% (active) and the growth ([9]; 10 µM) was 17.1% (inactive) and -91% (active). For the same molecule, the growth [10] was 85.8% (inactive) and -80.8% (active), the growth ([11]; 10 µM) was 77.3% (inactive) and 70.7% (inactive) and the growth ([12]; 10 µM) was 26.2% (inactive). For the same molecule, the growth ([13]; 10 µM) was 45.1% (inactive) and 9.54% (active), the growth ([14]; 10 µM) was 17.4% (inactive) and -2.55% (active) and the growth ([15]; 10 µM) was 36.1% (inactive) and 32.2% (inactive). For the same molecule, the growth ([16]; 10 µM) was 21.3% (inactive) and -28.3% (active), the growth ([17]; 10 µM) was 23.8% (inactive) and -29.8% (active) and the growth ([18]; 10 µM) was 77.8% (inactive) and 5.39% (active). For the same molecule, the growth ([19]; 10 µM) was 21.3% (inactive) and the growth ([20]; 10 µM) was 8.84% (active) and -15.2% (active).
With `CN(Cc1cnc2nc(N)nc(N)c2n1)c1ccc(C(=O)N[C@@H](CCC(=O)O)C(=O)O)cc1` the growth ([1]; 2.5 µM) was 28.5% (inactive), the growth ([1]; 10 µM) was 36% (inactive) and the growth ([2]; 2.5 µM) was 29% (inactive). For the same molecule, the growth ([2]; 10 µM) was 25.9% (inactive), the growth ([3]; 2.5 µM) was 73.8% (inactive) and the growth ([3]; 10 µM) was 66% (inactive). The growth ([4]; 2.5 µM) was 33.9% (inactive), the growth ([4]; 10 µM) was 29.5% (inactive) and the growth ([5]; 2.5 µM) was 34.1% (inactive). The growth ([5]; 10 µM) was 38.3% (inactive), the growth ([6]; 2.5 µM) was 33.8% (inactive) and the growth ([6]; 10 µM) was 37% (inactive). For the same molecule, the growth ([7]; 2.5 µM) was 20% (inactive), the growth ([7]; 10 µM) was 3.31% (active) and the growth ([8]; 2.5 µM) was 24.5% (inactive). For the same molecule, the growth ([8]; 10 µM) was 16.8% (inactive), the growth ([9]; 2.5 µM) was 14.3% (inactive) and the growth ([9]; 10 µM) was 16.3% (inactive). The growth ([11]; 2.5 µM) was 93.1% (inactive), the growth ([11]; 10 µM) was 83.2% (inactive) and the growth ([12]; 2.5 µM) was 41.5% (inactive). For the same molecule, the growth ([12]; 10 µM) was 47% (inactive), the growth ([13]; 2.5 µM) was 33.3% (inactive) and the growth ([13]; 10 µM) was 26.9% (inactive). For the same molecule, the growth ([14]; 2.5 µM) was 37.8% (inactive), the growth ([14]; 10 µM) was 32.3% (inactive) and the growth ([15]; 2.5 µM) was 66.9% (inactive). For the same molecule, the growth ([15]; 10 µM) was 67.7% (inactive), the growth ([16]; 2.5 µM) was 24.9% (inactive) and the growth ([16]; 10 µM) was 29.4% (inactive). For the same molecule, the growth ([17]; 2.5 µM) was 19.2% (inactive), the growth ([17]; 10 µM) was 15.5% (inactive) and the growth ([18]; 2.5 µM) was -11.8% (active). The growth ([19]; 2.5 µM) was 12.9% (inactive), the growth ([19]; 10 µM) was 18.8% (inactive) and the growth ([20]; 2.5 µM) was 14.7% (inactive). The growth ([20]; 10 µM) was 10.9% (inactive).
